Literature values, collected in PubChem BioAssay AID977608.
About 4,300 (100%) of roughly 4,300 compounds were called active. The limit is not given here; nearly all actives have IC50 up to about 1400 µM. The set was probably picked from earlier hits. The list shows a part of the results. Where a SMILES comes first, the peptide text is derived from it. Square brackets hold non-standard residues; d marks the D form. Peptide text beside a SMILES is read from it. [ ]: non-standard residue; d: D form. Orn(CH(NH2)2) = NC(N)NCCC[C@H](N)C(=O)O

Assay: protein-ligand inhibition affinities from structures – PDB-derived complexes (AID 977608)

For `Cc1ccc(S(=O)(=O)Nc2ccc(Oc3ccccc3)cc2C(=O)O)cc1`, the IC50 (literature IC50, protein: Genome polyprotein, PDB entry 4j08) is listed as 0.22 µM (active).
For `N=C[C@@H]1CCCN1C(=O)CNC12C[C@@H]3C[C@@H](CC(O)(C3)C1)C2`, the IC50 (literature IC50, protein: Dipeptidyl peptidase 4, PDB entry 3w2t) is given as 0.0292 µM (active).
In the case of `O=C(O)c1sc(-c2ccccc2)cc1N1C(=O)CC[C@@H]1C1CCCCC1`, the IC50 (literature IC50, protein: NS5B, PDB entry 4tn2) is given as 0.12 µM (active).
For `Cc1[nH]ncc1-c1ccccc1Cl`, the IC50 (literature IC50, protein: Adenylate cyclase type 10 hsolAC, PDB entry 4oyo) is given as 300 µM (active).
In the case of `Cc1[nH]ncc1-c1ccc(F)cc1`, the IC50 (literature IC50, protein: Adenylate cyclase type 10 hsolAC, PDB entry 4oz2) is listed as 1000 µM (active).
For `O=c1c2ccccc2oc2c(Cc3ccc(O)cc3)[nH]c(-c3cccs3)c12`, the IC50 (literature IC50, protein: cGMP-specific 3',5'-cyclic Phosphodiesterase-5 (PDE5), PDB entry 4md6) is given as 0.017 µM (active).
For `CCC(=N)C[C@@H](c1ccccc1)[C@]12Nc3cc(C)c(C)cc3N(C[C@H](O)[C@H](O)[C@H](O)CO[P+](O)(O)O[P+](O)(O)OC[C@H]3O[C@@H](n4cnc5c(N)ncnc54)[C@H](O)[C@@H]3O)[C@@H]1NC(=O)NC2=O`, the IC50 (literature IC50, protein: LYSINE-SPECIFIC HISTONE DEMETHYLASE 1A, PDB entry 4uv9) is listed as 0.975 µM (active).
In the case of `Cc1cc2c(cc1C)N1[C@@](C)(N)CC(c3ccccc3)[C@]13C(=O)NC(=O)N[C@H]3N2C[C@H](O)[C@H](O)[C@H](O)CO[P+](O)(O)O[P+](O)(O)OC[C@H]1O[C@@H](n2cnc3c(N)ncnc32)[C@H](O)[C@@H]1O` (stereo partly specified), the IC50 (literature IC50, protein: LYSINE-SPECIFIC HISTONE DEMETHYLASE 1A, PDB entry 4uvb) is listed as 3.26 µM (active).
In the case of `Cc1cc2c(cc1C)N([C@@](N)(CCc1ccccc1)c1ccccc1)C1C(=O)NC(=O)N=C1N2C[C@H](O)[C@H](O)[C@H](O)CO[P+](O)(O)O[P+](O)(O)OC[C@H]1O[C@@H](n2cnc3c(N)ncnc32)[C@H](O)[C@@H]1O` (stereo partly specified), the IC50 (literature IC50, protein: LYSINE-SPECIFIC HISTONE DEMETHYLASE 1A, PDB entry 4uvc) is listed as 0.131 µM (active).
For `CC(=N)C[C@@H](c1ccccc1)[C@]12Nc3cc(C)c(C)cc3N(C[C@H](O)[C@H](O)[C@H](O)CO[P+](O)(O)O[P+](O)(O)OC[C@H]3O[C@@H](n4cnc5c(N)ncnc54)[C@H](O)[C@@H]3O)[C@@H]1NC(=O)NC2=O`, the IC50 (literature IC50, protein: LYSINE-SPECIFIC HISTONE DEMETHYLASE 1A, PDB entry 4uva) is given as 1.78 µM (active).
In the case of `Cc1cc2c(cc1C)N(C[C@H](O)[C@H](O)[C@H](O)CO[P+](O)(O)O[P+](O)(O)OC[C@H]1O[C@@H](n3cnc4c(N)ncnc43)[C@H](O)[C@@H]1O)[C@@H]1NC(=O)NC(=O)[C@@]1([C@@H](CC(=N)Cc1ccccc1)c1ccccc1)N2`, the IC50 (literature IC50, protein: LYSINE-SPECIFIC HISTONE DEMETHYLASE 1A, PDB entry 4uv8) is listed as 0.335 µM (active).
For `O=C(O)c1nc(-c2ccc3cccc(N=Nc4nc5ccccc5s4)c3c2)sc1CCCCc1ccccc1`, the IC50 (literature IC50, protein: BCL-2-LIKE PROTEIN 1, PDB entry 3zlo) is listed as 0.0015 µM (active).
In the case of `CC[C@H](C)[C@H](NC(=O)[C@H](C)NC(=O)[C@H](CC(N)=O)NC(=O)[C@@H]1CCCN1C(=O)[C@@H](N)CC(C)C)C(=O)NCC(=O)N[C@@H](CCCNC(N)N)C(=O)O` (H-LPNAIG[Orn(CH(NH2)2)]-OH), the IC50 (literature IC50, protein: Low-density lipoprotein receptor-related protein 6, PDB entry 3sov) is listed as 61 µM (active).
In the case of `NCCCC[C@H](N)C(=O)N[C@@H](CCCNC(N)N)C(=O)N1CCC[C@H]1C(=O)N1CCC[C@H]1C(=O)N1CCC[C@H]1C(=O)N1CCC[C@H]1C(=O)N1CCC[C@H]1C(=O)N1CCC[C@H]1C(=O)NCC(=O)O` (H-K[Orn(CH(NH2)2)]PPPPPPG-OH), the IC50 (literature IC50, protein: cortactin isoform a, PDB entry 2d1x) is listed as 7.9 µM (active).
In the case of `C#CC[C@H](NC(=O)[C@@H](NC(=O)[C@H](CC(C)C)NC(=O)[C@@H](NC(=O)CNC(=O)[C@@H](NC(=O)CNC(=O)[C@H](C)NC(=O)[C@@H](CCC)NC(=O)[C@](C)(N)c1ccccc1)[C@@H](C)CC)[C@@H](C)CC)[C@@H](C)O)C(=O)O`, the IC50 (literature IC50, protein: HLA class I histocompatibility antigen, A-2 alpha chain HLA-A 0201, PDB entry 4wj5) is listed as 0.51 µM (active).
For `CC[C@H](C)[C@H](NC(=O)[C@@H](NC(=O)[C@@H](NC(=O)[C@H](CCCNC(N)N)NC(=O)[C@H](CCCCN)NC(=O)[C@H](CO)NC(=O)[C@H](CCCNC(N)N)NC(=O)CNC(=O)[C@@H](NC(=O)[C@H](CCC(N)=O)NC(=O)CNC(=O)[C@H](CC(C)C)NC(=O)[C@H](CCCCN)NC(=O)[C@@H]1CCCN1C(=O)[C@@H]1CCCN1C(=O)[C@H](CCCNC(N)N)NC(=O)[C@@H](N)CCCCN)[C@@H](C)CC)C(C)C)C(C)C)C(=O)O` (H-K[Orn(CH(NH2)2)]PPKLGQIG[Orn(CH(NH2)2)]SK[Orn(CH(NH2)2)]VVI-OH), the IC50 (literature IC50, protein: Calcium/calmodulin dependent protein kinase II, PDB entry 3kl8) is listed as 0.12 µM (active).
In the case of `CC[C@H](C)[C@H](NC(=O)[C@H](CO[P+](O)(O)O)NC(=O)[C@H](C)NC(=O)[C@H](CCC(N)=O)NC(=O)[C@@H](N)CCCNC(N)N)C(=O)N[C@@H](CCC(=O)O)C(=O)N[C@@H](CC(C)C)C(=O)N1CCC[C@H]1C(=O)N[C@@H](CO)C(=O)N[C@@H](CCSC)C(=O)O`, the IC50 (literature IC50, protein: HLA class I histocompatibility antigen, PDB entry 3bh8) is listed as 0.0112 µM (active).
For `CC[C@H](C)[C@H](NC(=O)[C@H](CCCNC(N)N)NC(=O)CNC(=O)[C@@H](NC(=O)[C@@H](NC(=O)[C@@H](NC(=O)[C@@H](NC(=O)[C@H](CO)NC(=O)CNC(=O)CN)C(C)C)C(C)C)[C@@H](C)CC)C(C)C)C(=O)N[C@H](C(=O)N[C@@H](CC(C)C)C(=O)N[C@@H](CO)C(=O)O)[C@@H](C)CC` (HELM PEPTIDE1{G.G.S.V.V.I.V.G.[NC(N)NCCC[C@H](N[*:1])C(=O)[*:2]].I.I.L.S}$$$$V2.0), the IC50 (literature IC50, protein: Genome polyprotein (D1194V mutation), PDB entry 4i32) is listed as 0.058 µM (active), the IC50 (literature IC50, protein: Genome polyprotein (R1181K mutation), PDB entry 4i33) is listed as 0.0047 µM (active) and the IC50 (literature IC50, protein: Genome polyprotein, PDB entry 4i31) is listed as 0.00048 µM (active).
For `CCCNc1nc(N)c(C(=O)c2ccc(Cl)s2)s1`, the IC50 (literature IC50, protein: Cyclin-dependent kinase 2, PDB entry 3s00) is given as 12 µM (active).
In the case of `CNc1cc(-c2cccc(Cl)c2Cl)nc(N)n1`, the IC50 (literature IC50, protein: 7,8-dihydro-8-oxoguanine triphosphatase, human MTH1 protein, PDB entry 4n1t) is listed as 0.0008 µM (active).
In the case of `Nc1nc(NC2C=C2)cc(-c2cccc(Cl)c2Cl)n1`, the IC50 (literature IC50, protein: 7,8-dihydro-8-oxoguanine triphosphatase, human MTH1 protein, PDB entry 4n1u) is listed as 0.005 µM (active).
For `O=C(NO)c1ncc(-c2ccccc2Cl)o1`, the IC50 (literature IC50, protein: METHIONINE AMINOPEPTIDASE, PDB entry 4a6w) is listed as 1.9 µM (active).
In the case of `Cc1ccc(OC[C@@H](O)CNC2Cc3ccccc3C2)cc1C`, the IC50 (literature IC50, protein: Endochitinase CTS1, PDB entry 4txe) is listed as 2.4 µM (active).
For `C1=CC1c1[nH]nc2nccc(-c3ccco3)c12`, the IC50 (literature IC50, protein: CHECKPOINT KINASE 2, PDB entry 4bdj) is listed as 7.2 µM (active).
In the case of `O=C(NCc1ccc(S(=O)(=O)C2CCN(C3CCOCC3)CC2)cc1)n1cc2ccncc2c1`, the IC50 (literature IC50, protein: Nicotinamide phosphoribosyltransferase, PDB entry 4kfp) is given as 0.01 µM (active).
For `C[C@H](C(=O)O)c1ccc2c(c1)[nH]c1ccc(Cl)cc12`, the IC50 (literature IC50, protein: Fatty-acid amide hydrolase 1, PDB entry 4do3) is given as 79 µM (active).
In the case of `Nc1nc(Nc2ccc(S(N)(=O)=O)cc2)sc1C(=O)Nc1c(F)cccc1F`, the IC50 (literature IC50, protein: Cyclin-dependent kinase 2, PDB entry 3r9h) is given as 100 µM (active).
In the case of `Nc1nc(Nc2ccc(S(N)(=O)=O)cc2)sc1C(=O)Nc1cccc(F)c1`, the IC50 (literature IC50, protein: Cyclin-dependent kinase 2, PDB entry 3r9d) is given as 71 µM (active).
In the case of `Nc1nc(Nc2ccc(S(N)(=O)=O)cc2)sc1C(=O)Nc1cc(F)cc(F)c1`, the IC50 (literature IC50, protein: Cyclin-dependent kinase 2, PDB entry 3r9o) is given as 100 µM (active).
